Test results published in PubChem BioAssay (Tox21).
Records with an inconclusive call do not appear. Entries that show only a call come without a potency. Calls of active or inactive are those of the source. Calls follow the shape of the dose curve; as a rule, active = well fitted cell-killing curve with a large enough effect in the repeat runs; inconclusive = weak or mixed curves, or effect the other way; inactive = flat fitted curve, though single readings scatter.

How the values were obtained:
[1] = cAMP Responsive Elements (CRE) small molecule antagonists, cell-based qHTS assay: qHTS cell viability counter screen (AID 2060913); also: nearly all actives have a fitted effect of over 40% in size
Outline: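 Cytotoxicity read in the same wells as the CRE-bla HEK293T antagonist assay: after 3 h compound with 0.25 uM NKH477 final and 2 h beta-lactamase substrate, CellTiter-Glo luminescence measured.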

[2] = cAMP Responsive Elements (CRE) small molecule agonists, cell-based qHTS assay: qHTS cell viability counter screen (AID 2060914); also: nearly all actives have a fitted effect of over 50% in size
Outline: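 In the same wells as the reporter read, viability of CRE-bla HEK 293T cells was quantified by CellTiter-Glo luminescence after a 3 h compound exposure.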

SMILES | Potency [1] | Potency [2]
CCCCCC(=O)CC | inactive | inactive
O=P(O)(O)O | inactive | inactive
Cc1cccc(O)c1 | inactive | inactive
C=C(C)C(=O)OCC(C)(C)COC(=O)C(=C)C | inactive | inactive
CCC(OCCCOC)OC(C)=O (configuration not stated) | inactive | inactive
CN(C)c1ccc(Cc2ccc(N(C)C)cc2)cc1 | inactive | inactive
NNc1nc(-c2ccccc2)cs1 | inactive | inactive
C=CCCC(=O)/C=C/C1C(C)=CCCC1(C)C (configuration not stated) | inactive | inactive
CN(C)C(=O)CNC(=O)Cc1ccccc1 | inactive | inactive
CCOC(=O)C1OC1c1ccccc1 (configuration not stated) | inactive | inactive
O=C(CO)[C@@H](O)[C@H](O)[C@@H](O)CO | inactive | inactive
O[C@@H](COc1cccc2ncccc12)CN1CCN(C2c3ccccc3[C@@H]3[C@H](c4ccccc42)C3(F)F)CC1 (some centres not stated) | inactive | inactive
NC(Cc1c[nH]c2ccccc12)C(=O)O (configuration not stated) | inactive | inactive
CCCCCCCCSCc1cc(C)c(O)c(CSCCCCCCCC)c1 | inactive | inactive
Cc1nc(Nc2ncc(C(=O)Nc3c(C)cccc3Cl)s2)cc(N2CCN(CCO)CC2)n1 | inactive | inactive
OCCN(CCO)c1ccccc1 | inactive | inactive
